Results from PubChem BioAssay (NCI).
Values joined by “and” are separate entries in the source; they are usually repeats but may differ in a detail not shown here. Identical values can stand only once. The panel holds about 79,000 compounds, 15% with a hit somewhere; the sample as a whole holds those more often. Values without a mark were called inactive. Active and inactive are the calls of the source. No stated cut-off is given here; in the data, active means growth inhibition above about 70%; inactive means the rest.

Assay: NCI Yeast Anticancer Drug Screen. Data for the mlh1 rad18 strain (AID 175)
Conditions: S. cerevisiae mlh1 rad18 strain growth inhibition; at 50.0 µM (retest, dose inferred, filed as 5.0); hits give high values
Procedure, shortened: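 Inhibition values reflect reduced growth of mutant yeast versus vehicle-treated controls following compound exposure; the mutations affect DNA damage repair.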

| Compound | growth inhibition |
| --- | --- |
| CCCCN(C)CC(C(C)=O)C(c1ccccc1)c1c(O)c2ccccc2oc1=O (stereo unspecified) | 22% |
| O=[n+]1c2ccccc2n([O-])c2ccccc21.[Cl][Ni][Cl] | 96% (active) |
| COc1ccc(C(Cc2ccc(Cl)c(Cl)c2)NCCO)cc1 (stereo unspecified) | 48% |
| O=C(N/N=C/c1cc(Cl)cc(Cl)c1[O-])c1ccccc1O.O=C(N/N=C/c1cc(Cl)cc(Cl)c1[O-])c1ccccc1O.[Zn+2] | 64% |
| Oc1ccc(Cl)cc1Sc1cc(Cl)ccc1O | 100% (active) and 99% (active) |
| O=S(=O)([O-])[O-].[OH3+].[OH3+].[OH3+].[Ru+2].c1ccccc1 | 30% |
| CCCCCC(Cn1ccnc1)c1ccc(Cl)cc1Cl (stereo unspecified) | 100% (active) |
| CC1=C(CO)C(=O)OC(C(C)C2CCC3C4CC5OC56C(O)C(N5CC5)=CC(=O)C6(C)C4CCC23C)C1 (stereo unspecified) | 78% (active) |
| CCCC[CH2][Sn]([CH2]CCCC)[CH2]CCCC.CCCC[CH2][Sn]([CH2]CCCC)[CH2]CCCC | 100% (active) |
| CCC[CH2][Sn]1([CH2]CCC)[O]C(=O)C(C(C)C)N=Cc2ccccc2[O]1 (stereo unspecified) | -2% |
| Oc1c(Cl)cc(-c2cc(Cl)c(O)c(Cl)c2)cc1Cl | 99% (active) |
| CC(=O)Nc1ccc(/C=N/N=C(/N)N[N+](=O)[O-])cc1 | -9% |
| CC(Br)c1ccccc1 (stereo unspecified) | 21% |
| C[Si]1(C)CCCCC2(C1)C(=O)NC(=O)NC2=O | 3% |
| CCCCCCCCCCCCCCCc1cccc(O)c1O | 7% |
| CC1(C)OC2OC3C(CN(CCCl)Cc4ccccc4)OC(c4ccccc4)OC3C2O1 (stereo unspecified) | 49% |
